Results filed as inconclusive are left out. The source made the active and inactive calls. Calls follow the shape of the dose curve; as a rule, active = well fitted inhibition curve with a large enough effect; inconclusive = small, poorly fitted or top-dose-only effect; inactive = no such curve, though single readings can be large or run the other way.
tested on: Zika virus NS2B-NS3 protease (unlinked); test: Optimization of GU AMC qHTS for Zika virus inhibitors: Unlinked NS2B-NS3 protease assay (AID 1347151); details: recombinant ZIKV NS2B-NS3 protease, fluorogenic AMC substrate; series mostly up to 52.5 µM; activity change, negative = inhibition: at the top concentration; also: nearly all actives have a fitted effect of over 80% in size;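 as to activity change, negative = inhibition: 0% = no-inhibitor control and -100% = no-enzyme control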
Text: Avindra Nath, Ph.D., National Institute of Neurological Disorders and Stroke (NINDS), Bethesda, MD
Radhakrishnan Padmanabhan, Ph.D., Georgetown University (GU), Washington D.C.
Zika Virus causes congenital defects, including microcephaly and is associated with Guillain-Barre syndrome, eningoencephalitis and myelitis in infected adult. […] Using a target-based approach, we hope to establish a screening paradigm to uncover novel, cell-active NS2B-NS3 protease (Zika Virus) specific inhibitors from NCATS' collection of small molecules using qHTS.
Early Translation Branch (ETB)
National Center for Advancing Translational Sciences (NCATS), Rockville, MD
National Institute of Health (NIH), Bethesda, Maryland
Padmanabhan lab provided the NS2B hydrophilic domain and NS3 protease domain in a noncovalent complex used for the unlinked assay. Control compound aprotinin is obtained from Thermo Scientific (#78432; Waltham, Massachusetts). NS2B-NS3 AMC substrate (Bz-Nle-Lys-Arg-Arg-AMC; Nle-KRR-AMC) purchased from Bachem (#I-1995; Torrance, CA). Ac-VKTGKR-AMC purchased from Genscript or Bachem, Ac-FAAGKR-AMC purchased from Genscript, Ac-GLVKRR-AMC purchased from Genscript, Ac-LKKR-AMC purchased from Genscript.
GU AMC unlinked NS2B-NS3 protease qHTS protocol:
Briefly, 3 microL of Zika virus unlinked NS2B-NS3 protease (25 nM for linked final concentration), in assay buffer (10 mM Tris-HCl pH 8.0 with 0.01% Tween 20) was dispensed into a 1,536-well solid-bottom black plate (Greiner Bio One, Monroe, NC). Twenty-three nL of compounds (final concentration range 7.28 nM to 114 microM) or control Aprotinin (final concentration range 3.47 nM to 114 microM) were transferred via Wako Pin-tool (Wako Automation, Richmond, VA). […] Plates were then read immediately on a ViewLux High-throughput CCD imager (PerkinElmer, Waltham, MA) equipped with standard UV fluorescence optics (340(30) nm excitation, 450(20) nm emission) then incubated (room temperature, protected from light) for 15 minutes (~20% conversion). The change in fluorescence intensity over the 15-minute reaction period was normalized against no-inhibitor and no-enzyme controls and the resulting percent inhibition data were fitted to a 4-parameter Hill equation. Aprotinin was used as the intraplate control.
Potency is read from the fitted curve at half-maximal effect.

| Compound | activity change, negative = inhibition | Potency |
| --- | --- | --- |
| CCN(CC)CCCCCCCCOC(=O)c1cc(OC)c(OC)c(OC)c1 | 3.24% (inactive) |  |
| O=S(=O)(c1cccc2c(Cl)cccc12)N1CCCNCC1 | 9.16% (inactive) |  |
| N[C@@H](CCCC(=O)O)C(=O)O | 5.58% (inactive) |  |
| CC1CNCCN1S(=O)(=O)c1cccc2cnccc12 (stereo not given) | -8.03% (inactive) |  |
| Fc1ccc(CN(C2=NCCN2)c2c(Cl)cccc2Cl)cc1 | 8.55% (inactive) |  |
| C[C@H]1CC2C3CCC4=CC(=O)C=C[C@]4(C)[C@@]3(Cl)[C@@H](O)C[C@]2(C)[C@@]1(O)C(=O)CO (stereo not given in full) | 2.24% (inactive) |  |
| CC(C)C[C@H](NC(=O)C1OC1C(=O)O)C(=O)NCCCCN=C(N)N (stereo not given in full) | 3.18% (inactive) |  |
| N=C(N)SCCN | -1.38% (inactive) |  |
| N=C(N)c1ccc(N)cc1 | 0.699% (inactive) |  |
| O=C(O)c1cc(=O)cc(C(=O)O)[nH]1 | -1.76% (inactive) |  |
| O=c1[nH]c(=O)c2nc3ccccc3nc2[nH]1 |  | 26.7 µM (active) |
| CC(=O)O[C@H]1CC2(C)[C@@H](C[C@@H](O)[C@H]3[C@@]4(C)CC[C@@H](O)[C@@H](C)[C@@H]4CC[C@@]32C)C1=C(CCC=C(C)C)C(=O)O (stereo not given in full) | -2.5% (inactive) |  |
| O=C(O)CCC/C=C\C[C@@H]1[C@@H](/C=C/[C@H](O)C2Cc3ccccc3C2)[C@@H](F)C[C@@H]1O | 0.89% (inactive) |  |
| CSC(N)=NCCC[C@H](N)C(=O)O | 2.23% (inactive) |  |
| CCCCCC(O)CCCC(=O)O (stereo not given) | 0.936% (inactive) |  |
| CC(N)=NCCCC[C@@H](N)C(=O)O | 0.0121% (inactive) |  |
| CCCCCCC/C=C\CCCCCCCCC(=O)O |  | 21.2 µM (active) |
| Cc1cccc(C(=O)NCN2CCN(c3ccccc3C#N)CC2)c1 |  | 26.7 µM (active) |
| N[C@H](C(=O)O)[C@H](Cc1ccccc1)C(=O)O | 6.44% (inactive) |  |
| CC(N)=O | 7.03% (inactive) |  |

| Compound | activity change, negative = inhibition | Potency |
| --- | --- | --- |
| NCC(O)c1ccc(O)c(O)c1 (stereo not given) | -3.73% (inactive) |  |
| N=C(N)SCCc1cnc[nH]1 | -0.0986% (inactive) |  |
| c1ccc(C(NCc2cccnc2)(c2ccccc2)c2ccccc2)cc1 | -7.8% (inactive) |  |
| O=C(O)C1CCNCC1 | -7.03% (inactive) |  |
| COc1ccc2c(c1)c(CC(=O)O)c(C)n2C(=O)c1ccccc1 | 7.44% (inactive) |  |
| O=C(N[C@@H](Cc1ccccc1)C(=O)CCl)OCc1ccccc1 | 8.24% (inactive) |  |
| CC(O)C(O)[C@H]1CNc2nc(N)[nH]c(=O)c2N1 (stereo not given in full) |  | 26.7 µM (active) |
| CC1C(=O)N(C)C(=O)c2nc[nH]c21 (stereo not given) | 6.82% (inactive) |  |
| CN(C)S(=O)(=O)c1ccc2c(c1)/C(=C/c1cc3c([nH]1)CCCC3)C(=O)N2 | -7.99% (inactive) |  |
| NC(=O)CNCCC(c1ccccc1)c1ccccc1 | 4.77% (inactive) |  |
| O=c1cc(-c2ccccc2)[nH]c2nc(Cl)ccc12 |  | 11.9 µM (active) |
| c1ccc2c(c1)CCC[C@H]2Nc1nc2ccccc2[nH]1 | -8.23% (inactive) |  |
| O=C(O)/C=C/c1ccc(O)c(O)c1 | 99.6% (inactive) |  |
| C[C@H](NC(=O)/C(C#N)=C/c1ccc(O)c(O)c1)c1ccccc1 |  | 2.38 µM (active) |
| CC(=O)SC1CC2=CC(=O)CC[C@]2(C)C2CC[C@@]3(C)C(CC[C@@]34CCC(=O)O4)C12 (stereo not given in full) | 8.81% (inactive) |  |
| COc1ccc(C(=O)NCc2cccnc2)cc1C(=O)NCc1cccnc1 | -5.01% (inactive) |  |
| N[C@H]1CONC1=O | 7.48% (inactive) |  |
| Nc1ncnc2c1c(-c1ccc(Oc3ccccc3)cc1)cn2C1CCCC1 |  | 23.8 µM (active) |
| CC1CCN(CC[C@H]2CCCN2S(=O)(=O)c2cccc(O)c2)CC1 | 8.12% (inactive) |  |
| CCn1c(=O)[nH]c2cc(Cl)c(Cl)cc21 | -10.3% (inactive) |  |

Source: PubChem BioAssay (NCATS)
